Experimental data: the supplement of paper PMC6805474

Legend:
[1] = system: Schistosoma mansoni schistosomula (LE); experiment: XTT viability relative to DMSO control; higher = more viable (less active); settings: 72 h; 10 µM
Method: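 XTT/PMS was then added for a further 24 h (72 h total) and A450 was read. % viability = (sample - heat-killed control)/(DMSO control - heat-killed control) x 100, from duplicate wells in two independent experiments.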

[2] = system: Schistosoma mansoni schistosomula (NMRI); experiment: phenotypic severity score (0-4); higher = more antischistosomal effect, active = 2 or more; settings: 10 µM
[3] = system: Schistosoma mansoni schistosomula (Liberian); experiment: drug effect (1 - score/DMSO control score) (fraction); higher = more antischistosomal effect, active = 0.5 or more; extreme values may be limits of the assay; settings: 10 µM
Outline: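 Liberian-strain Schistosoma mansoni schistosomula, mechanically transformed from cercariae and pre-incubated at least 12 h, were exposed in duplicate (50 per well, flat-bottom 96-well plates) to 10 µM compound in Medium 199 with 5% FCS at 37 °C, 5% CO2, with 0.1% DMSO control wells. Wells were scored visually (10×) at 24, 48 and 72 h on a quarter-point scale from 3 (normal) to 0 (dead). Drug effect was derived from the mean test-well score relative to the mean DMSO-control score. Negative values were set to zero, and plates were valid only if control wells averaged at least 2.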
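For phenotypic severity score (0-4) in this document: visual microscopic scoring of shape, motility and density changes versus 0.5% DMSO solvent controls, one point per descriptor, degeneracy or death scored 4, mean of duplicate wells.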

SMILES | XTT viability [1] [%] | phenotypic severity score ([2]; 24 h) | phenotypic severity score ([2]; 48 h) | phenotypic severity score ([2]; 72 h) | drug effect ([3]; 24 h) | drug effect ([3]; 48 h) | drug effect ([3]; 72 h)
O=C(NCc1ccco1)N1CCN(Cc2ccc(Cl)s2)CC1 | 93.6 | 0 (inactive) | 0 (inactive) | 0 (inactive) | 0.136 (inactive) | 0.3 (inactive) | 0.345 (inactive)
c1ccc2c(c1)CN(CC1CC1)CC1(CCN(Cc3c[nH]c4cnccc34)CC1)O2 | 58 | 0 (inactive) | 0 (inactive) | 0 (inactive) | < 0 (inactive) | 0.1 (inactive) | 0.211 (inactive)
CC(c1cc(Cl)cc(Cl)c1)N(C)c1ncc2c(N)nc(N)nc2n1 (stereo not given) | 42.2 | 0 (inactive) | 0 (inactive) | 0 (inactive) | < 0 (inactive) | < 0 (inactive) | 0.167 (inactive)
COc1cccc(OC)c1C(=O)Nc1ccc(Cl)c(-c2nc3ccccc3s2)c1 | 108 | 2 (active) | 2 (active) | 2 (active) | 0.4 (inactive) | 0.5 (active) | 0.625 (active)
CCCS(=O)(=O)N1CCC(CO)(Cc2ccccc2C(F)(F)F)CC1 | 95.7 | 2 (active) | 4 (active) | 4 (active) | 0.243 (inactive) | 0.278 (inactive) | 0.75 (active)
COc1cccn2c(C(=O)N3CCCCC3)c(C(F)(F)F)nc12 | 95.7 | 0 (inactive) | 0 (inactive) | 0 (inactive) | 0.182 (inactive) | 0.2 (inactive) | 0.127 (inactive)
CC(C)NCC(=O)Nc1cccc(C(=O)Nc2cccc(C(F)(F)F)c2)c1 | 86.7 | 0 (inactive) | 0 (inactive) | 0 (inactive) | 0.2 (inactive) | 0.167 (inactive) | 0.375 (inactive)
COc1ccc(OC(C)C(=O)Nc2ccc(Cl)cc2C)cc1 (stereo not given) | 97.2 | 0 (inactive) | 0 (inactive) | 0 (inactive) | 0.182 (inactive) | 0.35 (inactive) | 0.345 (inactive)
O=C(C(Cc1c[nH]c2ccccc12)NS(=O)(=O)c1ccc(Cl)cc1)N1CCCCC1 (stereo not given) | 96.4 | 0 (inactive) | 0 (inactive) | 0 (inactive) | 0.05 (inactive) | 0.0811 (inactive) | 0.111 (inactive)
CC1CC1C(=O)NC1CCN(CC2(c3ccccc3)CCCCC2)CC1 (stereo not given) | 82.4 | 1 (inactive) | 0 (inactive) | 0 (inactive) | < 0 (inactive) | 0.0811 (inactive) | 0.222 (inactive)
CC(=O)N1CCN(c2ccc(Oc3ccc(Cl)cc3O)cc2)CC1 | 89.7 | 0 (inactive) | 0 (inactive) | 0 (inactive) | 0.1 (inactive) | 0.027 (inactive) | 0.0303 (inactive)
OC[C@H]1O[C@@H](n2c3ccc(Cl)cc3c3c(-c4cc5ccccc5o4)ncnc32)C(O)[C@H]1O (stereo not given in full) | 93.9 | 0 (inactive) | 0 (inactive) | 0 (inactive) | 0.158 (inactive) | 0.111 (inactive) | < 0 (inactive)
Cc1cc(C)nc(-n2nc(C)cc2Nc2ccccc2)n1 | 55.6 | 2 (active) | 1 (inactive) | 4 (active) | 0.0526 (inactive) | 0.278 (inactive) | 0.25 (inactive)
CCCCCCCCCCCCCCCCOP(=O)([O-])OCC[N+](C)(C)C | 127 | 0 (inactive) | 0 (inactive) | 0 (inactive) | 0.05 (inactive) | 0.243 (inactive) | 0.273 (inactive)
Clc1ccc(-n2cc(COc3ccnc4ccccc34)nn2)cc1 | 103 | 0 (inactive) | 0 (inactive) | 0 (inactive) | 0.105 (inactive) | 0.389 (inactive) | 0.312 (inactive)
Cc1ccc(-c2nc(CN(Cc3ccccn3)C(C)C)cs2)o1 | 84.4 | 0 (inactive) | 1 (inactive) | 0 (inactive) | 0.05 (inactive) | 0.222 (inactive) | 0.389 (inactive)
CN1CCC(NCc2cccc(-c3ccc(S(=O)(=O)NCc4ccccc4)cc3)c2)CC1 | 19.2 | 0 (inactive) | 2 (active) | 4 (active) | 0.6 (active) | 0.784 (active) | 0.939 (active)
Nc1ccc2ncnc(Nc3ccc(OCc4cccc(F)c4)c(Cl)c3)c2c1 | 55.9 | 4 (active) | 4 (active) | 4 (active) | 0.3 (inactive) | 0.622 (active) | 0.879 (active)
N#Cc1nc(-c2ccccc2)oc1S(=O)(=O)c1ccc(Cl)cc1 | -7.61 | 0 (inactive) | 0 (inactive) | 1 (inactive) | 1 (active) | 1 (active) | 1 (active)
Cc1ccc(Oc2ccc(NC(=O)CNc3ccccc3N3CCCC3=O)cc2)cc1 | 77 | 2 (active) | 2 (active) | 0 (inactive) | 0.2 (inactive) | 0.333 (inactive) | 0.556 (active)
O=C(NCCc1c[nH]c2ccccc12)c1cc2ccccc2oc1=O | 91.2 | 1 (inactive) | 0 (inactive) | 0 (inactive) | 0.182 (inactive) | 0.4 (inactive) | 0.455 (inactive)
CN1CCN(S(=O)(=O)c2ccc(-c3ccc4c(Nc5ccc6nn[nH]c6c5)ccnc4c3)cc2)CC1 | 152 | 0 (inactive) | 0 (inactive) | 0 (inactive) | 0.1 (inactive) | 0.135 (inactive) | 0.0909 (inactive)
O=C(Nc1ccc(C(F)(F)F)c(C(F)(F)F)c1)c1cc(Cl)ccc1O | 35.4 | 4 (active) | 4 (active) | 4 (active) | 1 (active) | 1 (active) | 1 (active)
Nc1ncnc2c1c(Cc1cccc3ccccc13)nn2CC1CCNCC1 | 96.2 | 0 (inactive) | 0 (inactive) | 0 (inactive) | < 0 (inactive) | < 0 (inactive) | < 0 (inactive)
O=C(Nc1ccnc(-c2cccnc2)n1)c1cc(C(F)(F)F)cc(C(F)(F)F)c1 | 91 | 0 (inactive) | 0 (inactive) | 0 (inactive) | 0.1 (inactive) | 0.0811 (inactive) | 0.111 (inactive)
Cc1ccc(C(=O)Nc2ccc(S(=O)(=O)O)c3cc(S(=O)(=O)O)cc(S(=O)(=O)O)c23)cc1NC(=O)c1cccc(NC(=O)Nc2cccc(C(=O)Nc3cc(C(=O)Nc4ccc(S(=O)(=O)O)c5cc(S(=O)(=O)O)cc(S(=O)(=O)O)c45)ccc3C)c2)c1 | 94.8 | 0 (inactive) | 0 (inactive) | 0 (inactive) | 0.15 (inactive) | 0.297 (inactive) | 0.389 (inactive)
CS(=O)(=O)N1CCC(Cn2nc(Cc3cccc4ccccc34)c3c(N)ncnc32)CC1 | 122 | 0 (inactive) | 0 (inactive) | 0 (inactive) | 0.1 (inactive) | 0.568 (active) | 0.636 (active)
N#CCN(CCCCN1CCN(c2ccc(F)cc2)CC1)C(=O)OCc1ccccc1 | 118 | 0 (inactive) | 0 (inactive) | 0 (inactive) | 0.0811 (inactive) | 0.111 (inactive) | 0.125 (inactive)
CCS(=O)(=O)N(Cc1ccco1)Cc1cc2ccc(C)cc2nc1O | 55.5 | 0 (inactive) | 1 (inactive) | 0 (inactive) | 0.2 (inactive) | 0.333 (inactive) | 0.5 (active)
CNC(=O)c1cc(S(=O)(=O)N2CCN(c3ccccn3)CC2)cs1 | 73.4 | 0 (inactive) | 0 (inactive) | 0 (inactive) | 0.1 (inactive) | 0.135 (inactive) | 0.111 (inactive)
